# Assay outcomes from PubChem BioAssay.
# A selection: hits, their analogues and other compounds. The true share with any hit is near 21%.
# Shiga toxin inh: inhibitors of Shiga toxin in Vero cells. inhibition, % at 38.7 µM. AID 2315. Vero cells, Shiga toxin protein synthesis inhibition reporter. 9.2% of 290,000 active; in the data active = inhibition mostly above about 28%, no sharp cut-off; inactive = mostly below about 43%; also: 0% is about no effect
# Cycloheximide cs: counter-screen hit for Shiga toxin inhibitors, cycloheximide; cell reporter, cycloheximide protein synthesis inhibition counterscreen; max response, %; 12% of 300,000 active; AID 2314; in the data active = max response mostly above about 13%, no sharp cut-off; inactive = mostly below about 14%; also: read at 38.3 µM for the half of the compounds with a filed dose; 0% is about no effect
# Pf growth 96h: inhibits malaria parasite growth, 96 h; Potency, µM (doses to about 28.7 µM), for inactives: at the highest dose activity change, negative = inhibition, hits mostly inhibitors; AID 504834; P. falciparum luciferase reporter growth, 96 h; 6.9% of 320,000 active; also: potency is read from the fitted curve at half-maximal effect; % is scaled to controls: 0 for no effect and ±100 for the full control effect
#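 Parasite growth measured via integrated firefly luciferase reporter in P. falciparum. Infected erythrocytes at 2% hematocrit, 0.05% parasitemia final were treated 96 hours at 37 C under 5% CO2, and luminescence was read.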
# Pf growth 48h: inhibits P. falciparum growth in the first generation, 48 h | P. falciparum luciferase growth in erythrocytes, 48 h | Potency, µM (titrated, usually from 28.7 µM), inactives show at the highest dose activity change, negative = inhibition, usual class: inhibitors | 5.9% of 310,000 active; also: potency is read from the fitted curve at half-maximal effect; % is scaled to controls: 0 for no effect and ±100 for the full control effect
#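 Read-out is firefly luciferase luminescence from an integrated reporter in P. falciparum, so falling signal marks reduced parasite growth. Infected erythrocytes were at 2% hematocrit and 0.1% parasitemia (final) in Albumax-supplemented RPMI 1640.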
# NS1 inh: influenza NS1 inhibition. Potency, µM (highest dose often 46.1 µM), for inactives: at the top dose activity, positive = more growth. 0.4% of 270,000 active. AID 2326; calls by dose curve; also: potency is read from the fitted curve at half-maximal effect; actives are rising curves; nearly all actives have a fitted effect of over 50% in size
#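 A cell-based growth assay was used: compounds that relieve NS1-induced slow growth of budding yeast raise OD600. Assay medium was yeast nitrogen base with ammonium sulphate and -URA supplement, pH 6.0, with 2% galactose.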
# FBPA Giardia inh: blocks Giardia fructose-bisphosphate aldolase activity; A8B2U2; purified Giardia FBPA; Potency, µM (titrated, usually from 59.6 µM), for inactives: at the highest dose activity, negative = inhibition, hits mostly inhibitors; 0.71% of 290,000 active; AID 2451; also: potency is read from the fitted curve at half-maximal effect; % is scaled to controls: 0 for no effect and ±100 for the full control effect; nearly all actives have a fitted effect of over 55% in size
# Target sequence (A8B2U2 whole entry, looked up): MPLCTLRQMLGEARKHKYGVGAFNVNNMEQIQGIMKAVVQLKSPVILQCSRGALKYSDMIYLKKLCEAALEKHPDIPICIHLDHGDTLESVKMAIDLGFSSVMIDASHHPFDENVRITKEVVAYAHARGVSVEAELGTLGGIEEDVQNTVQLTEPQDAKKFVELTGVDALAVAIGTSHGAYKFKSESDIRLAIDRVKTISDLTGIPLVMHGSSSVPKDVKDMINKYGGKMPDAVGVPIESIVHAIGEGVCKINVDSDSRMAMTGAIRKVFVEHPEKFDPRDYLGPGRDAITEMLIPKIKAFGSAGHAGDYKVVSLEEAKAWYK
#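 Giardia FBPA (40 nM reagent) was preincubated 10 min at RT with compound (up to 57.5 uM final), then substrate plus GAPDH/TPI/NAD/arsenate coupling system with diaphorase/resazurin was added; resorufin fluorescence (525/598 nm) was read after 20 min.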
# * = called active by the depositor; ? = inconclusive; / = not tested or not shown; [ ] = dose if it differs, or a comment. Unless noted, calls follow the shape of the dose curve; as a rule, active = well fitted curve in the direction sought with a large enough effect; inconclusive = small, poorly fitted or top-dose-only effect, or another doubt; inactive = no such curve, though single readings can be large; an effect the other way counts as inactive or inconclusive.
SMILES,Shiga toxin inh,Cycloheximide cs,Pf growth 96h,Pf growth 48h,NS1 inh,FBPA Giardia inh
Nc1ccc(C(=O)Nc2ccco2)cc1,33*,23,-19%,64%,4%,-5%
Cc1ccccc1NC(=O)CCCn1nc(C)c2c(C)n(-c3ccccc3)nc2c1=O,-1,9,?,-12%,7%,/
O=S(=O)(c1ccc(C(F)(F)F)cc1)N1CCN(CCc2ccccc2)CC1,-6,-5,22%,3%,-4%,8%
O=C(/C=C/c1ccc[nH]1)c1ccc(F)cc1,72*,32*,?,10%,9%,-10%
N/C(=N\OC(=O)Cc1cccs1)c1ccccc1,59*,28*,39%,104%,-2%,0%
CC(C)N(Cc1ccccc1)C(=O)CC(=O)N(Cc1ccccc1)C(C)C,-4,-2,-8%,3%,7%,2%
C/C(=N\NC(=O)c1cccc(N/N=C(\C)c2cc(O)ccc2O)c1)c1cc(O)ccc1O,88*,32*,?,?,10%,-5%
COc1ccc(C(=O)NCCC2=CCCCC2)cc1,51,31*,0%,191%,-15%,0%
Cc1cccc(C(=O)NNC(=O)c2c(-c3ccccc3Cl)noc2C)c1O,-8,1,10%,19%,-2%,/
O=C(COC(=O)C1=COCCO1)Nc1ccc(OC(F)F)cc1,53*,38*,4%,28%,/,-2%
CC(=O)Nc1cccc(C(=O)OCC(=O)c2ccc(S(=O)(=O)N3CCCCC3)cc2)c1,/,/,-2%,-2%,/,/
O=C(Nc1cccnc1)c1cccs1,5,8,6%,30%,-9%,0%
CN(C)S(=O)(=O)c1ccc(N2CCCC2)c(C(=O)Nc2nc3ccc(F)cc3s2)c1,37*,14*,6%,11%,20%,-5%
O=C(Nc1ccc2oc(=O)ccc2c1)c1ccc(-c2ccccc2[N+](=O)[O-])o1,29,7,16%,6%,0%,-14%
Cc1cc(C)cc(NC(=O)CCc2nc3ccccc3[nH]2)c1,-12,-1,3.3µM*,5%,10%,2%
COc1ccccc1N1CCN(S(=O)(=O)CCNC(=O)c2ccccc2Br)CC1,-5,-1,12%,15%,5%,-3%
O=S(=O)(c1ccc(Cl)cc1)N1CCN(c2nc(-c3ccc(F)cc3)nc3cc(Cl)ccc23)CC1,3,3,/,/,/,/
O=C1N[C@@H]2[C@H](CCCCC(=O)Oc3ccc([N+](=O)[O-])cc3)SC[C@H]2N1,-7,-6,/,/,/,-4%
CCOc1cc(/C=N/Nc2cccc(C(=O)O)c2)ccc1OCC(=O)N1CCCCC1,126*,70*,115%,294%,-1%,-4%
COCCN(C(=O)Cc1cccs1)C(C(=O)NC1CCCC1)c1cc(OC)c(OC)c(OC)c1 (stereo unspecified),111*,49*,20%,41%,-36%,-6%
COc1ccc(C2CC(=O)c3c(O)cc(O)cc3O2)cc1O (stereo unspecified),/,/,/,/,/,8%
CN(CC1CCN(CCc2cccc(C(F)(F)F)c2)CC1)C(=O)c1ccc(F)cc1,-5,-3,13µM*,-14%,3%,-1%
O=C(N/N=C/C=C\c1ccco1)c1cccs1,82*,29*,9%,-2%,/,?
O=c1c(Cl)c(N2CCCCC2)cnn1-c1nc2ccccc2[nH]1,17,20*,241%,0%,-12%,-3%
Cc1onc(-c2ccccc2)c1C(=O)Nc1cccc(OC(C)C)c1,2,-2,13µM*,-6%,-17%,-2%
SMILES,Shiga toxin inh,Cycloheximide cs,Pf growth 96h,Pf growth 48h,NS1 inh,FBPA Giardia inh
O=S(=O)(Nc1c(Br)cc(Br)c2cccnc12)C1CCCCC1,-1,-7,/,/,/,/
COc1ccc(C)cc1S(=O)(=O)N(CC(=O)NCc1ccc(Cl)cc1)Cc1ccccc1,-15,-3,12µM*,/,10%,-5%
CC(C)CN(C(=O)CCNC(=O)c1ccccc1Cl)C1CCS(=O)(=O)C1 (stereo unspecified),/,/,13%,28%,/,/
Cc1cc(=O)[nH]c(Nc2ccccc2C)n1,-8,-1,?,-11%[0.00184 µM],5%,-6%
CC(C)(C)NC[C@@H](O)COc1ccccc1C1CCCC1,/,/,2.3µM*,2.9µM*,/,1%[21.7 µM]
O=C(Nc1ccc(NC(=O)c2ccccc2Cl)cc1)c1cccnc1,14,1,0%,?,4%,-1%
O=C(O)C1CC(c2ccccc2)=NO1 (stereo unspecified),-7,-1,/,10%,3%,0%
COC(=O)c1c(NC(=O)CSc2nnc(Cn3nnc4ccccc43)n2C)sc(C)c1C,49,1,7.4µM*,-23%,-15%,1%
COc1ccc(-c2cc(=Nc3ccc(C)cc3)c3ccccc3o2)cc1,4,1,6.6µM*,?,0%,-11%
CCOc1ccc2nc(NC(NC(C)=O)(C(=O)OC)C(F)(F)F)sc2c1 (stereo unspecified),-16,5,7.4µM*,5%,-9%,-7%
O=C(O)c1ccc(N/N=C/c2c[nH]c3ccccc23)cc1,2,9,?,108%,4%,-5%
CCN1CCN(CCC(=O)Nc2ccccc2)CC1,15,2,13µM*,70%,21%,-10%
CCO[C@H]1O[C@@H]([C@H](COCc2ccccc2)OCc2ccccc2)[C@@H](OCc2ccccc2)[C@H]1O,/,/,4.5µM*,6.4µM*,/,-15%[21.7 µM]
c1coc(CNCc2cccs2)c1,-5,-1,9.3µM*,23%,14%,-17%
Fc1ccc(C2CC(c3ccco3)=Nc3ccccc3S2)cc1 (stereo unspecified),25,10,85%,61%,/,?
CC(NC(=O)c1cc2c(=O)n3ccccc3nc2n(CC2CCCO2)c1=N)c1ccccc1 (stereo unspecified),-10,-3,19%,13µM*,-2%,0%
CN(C)CCN(C(=O)c1ccc(Br)s1)c1nc2cc3c(cc2s1)OCCO3,68*,44*,186%,169%,/,-15%
COc1cc(NC(=O)CSc2nc(C)c(C)c(C)n2)cc(OC)c1,-7,1,-21%,2%,/,2%
N#CCc1ccc(C(=O)c2ccccc2F)s1,64,17*,?,-23%,25%,3%
O=C(CSc1nnc(-c2ccncc2)n1Cc1ccco1)Nc1nccs1,1,-2,7.4µM*,14%,3%,0%
Cc1cccc(C(=O)NCC(=O)OCC(=O)N(C)CC(=O)Nc2ccc(F)cc2)c1,/,/,10%,15%,/,/
Cc1ccc(-c2cc3nc(-c4ccccc4)cc(N4CCC5(CC4)OCCO5)n3n2)cc1,15,-1,0.29µM*,8.3µM*,12%,0%
CCC1(c2ccccc2)ON(c2c(Br)cccc2Br)C1=O (stereo unspecified),/,/,0.41µM*,0.41µM*,/,/
NC(=O)COc1ccc2cc(-c3ccccc3)c(=O)oc2c1,62*,32*,27%,60%,9%,-2%
Cc1ccc(S(=O)(=O)N2CCOCC2)cc1C(=O)OCC(=O)N(Cc1ccccc1)C(C)C,/,/,?,15µM*,/,/
CCOC(=O)N1CCN(Cc2nc3cc(NC(=O)c4ccco4)ccc3n2C)CC1,8,29,39%,?,-17%,/
